Source: PubChem BioAssay (National Center for Advancing Translational Sciences (NCATS))
IL-1B inflam inh – qHTS for Inhibitors of Inflammasome Signaling: IL-1-beta AlphaLISA Primary Screen; 360,000 compounds, 4.7% hits; THP-1 LPS/ATP IL-1B secretion, AlphaLISA, 16 h; active compounds read low; activity change, % at 57.5 µM; in the data active means activity change below about -50%; inconclusive means mostly about -30% to -49%; further: on the % scale 0 is the no-effect control and ±100 the full control effect
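THP-1 cells pretreated 1 hr with compounds (up to 57.5 uM final), then stimulated with LPS (250 ng/mL final) plus ATP (1.25 mM final); secreted IL-1B measured by AlphaLISA after 16 hr, decreased signal indicating inhibition.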
TGFb inhibitor – qHTS for Inhibitors of TGF-b. HepG2 CAGA-GFP TGF-b/SMAD3 reporter, GFP fluorescence, 18 h; TGF-beta stimulated, 500 pg/mL final. Potency, µM (doses to about 46.1 µM), for inactives: at the top dose activity, negative = inhibition, actives largely listed as inhibitors. AID 588855, 2011. 410,000 compounds, 1.2% hits; further: potency means the concentration at half of the fitted maximal effect; on the % scale 0 is the no-effect control and ±100 the full control effect; nearly all actives have a fitted effect of over 65% in size
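Inhibition of TGF-beta-driven CAGA-GFP reporter expression in HEPG2 cells is measured by cellular GFP fluorescence after 18 h stimulation with 500 pg/mL recombinant TGF-beta in 1% FBS medium at 37 degrees C.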
TDP1 inh – qHTS Assay for Inhibitors of Tyrosyl-DNA Phosphodiesterase (TDP1); 350,000 compounds, 0.28% hits; Potency, µM (top dose mostly 130 µM), for the others: at the top dose activity change, negative = inhibition, hits mostly inhibitors; recombinant TDP1, AlphaScreen DNA substrate cleavage; Tyrosyl-DNA phosphodiesterase 1 (Homo sapiens), Q9NUW8; further: potency means the concentration at half of the fitted maximal effect; on the % scale 0 is the no-effect control and ±100 the full control effect; nearly all actives have a fitted effect of over 40% in size
Target sequence (Q9NUW8 whole entry, looked up): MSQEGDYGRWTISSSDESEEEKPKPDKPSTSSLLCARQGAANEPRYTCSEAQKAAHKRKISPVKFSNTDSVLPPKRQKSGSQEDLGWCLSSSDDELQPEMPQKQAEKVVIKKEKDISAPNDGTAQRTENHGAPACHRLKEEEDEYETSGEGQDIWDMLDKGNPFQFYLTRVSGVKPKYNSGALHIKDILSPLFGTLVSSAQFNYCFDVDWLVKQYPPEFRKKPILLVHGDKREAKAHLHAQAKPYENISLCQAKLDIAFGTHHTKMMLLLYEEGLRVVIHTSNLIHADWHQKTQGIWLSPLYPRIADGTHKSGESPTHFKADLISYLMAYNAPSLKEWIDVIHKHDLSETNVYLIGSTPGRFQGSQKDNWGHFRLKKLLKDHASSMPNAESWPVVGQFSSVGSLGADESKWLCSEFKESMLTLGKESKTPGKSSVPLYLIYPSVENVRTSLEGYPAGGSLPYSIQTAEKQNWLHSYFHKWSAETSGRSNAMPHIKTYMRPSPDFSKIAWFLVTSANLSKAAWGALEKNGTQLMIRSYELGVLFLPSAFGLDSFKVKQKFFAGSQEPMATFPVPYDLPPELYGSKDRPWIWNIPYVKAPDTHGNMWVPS
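Compounds were preincubated with Tdp1 (1 nM final) for 15 min at room temperature before substrate (15 nM final) started a 5 min reaction; beads (10 ug/ml final) were then added for 10 min before AlphaScreen detection.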
HepG2 viability – qHTS for Inhibitors of TGF-b: Cytotox Counterscreen | HepG2 CAGA-GFP viability, ATP luminescence, 18 h | Potency, µM (series often up to 46.1 µM), for the others: at the top dose activity change, negative = cytotoxicity, actives largely listed as cytotoxic | 410,000 compounds, 0.76% hits | AID 588856, 2011; further: potency means the concentration at half of the fitted maximal effect
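CellTiter-Glo luminescence gave cytotoxicity after 18 hours at 37 degrees C. The cells were HepG2 CAGA-GFP in 1% FBS DMEM, stimulated with 500 pg/mL TGF-beta after compound addition. %Activity was normalised to no-cell wells (complete cell-killing) and DMSO (no toxicity), and curves were fitted and classified.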
TDP1 cell CPT – qHTS for Inhibitors of human tyrosyl-DNA phosphodiesterase 1 (TDP1): qHTS in cells in presence of CPT | chicken DT40 Tdp1-/-;hTDP1 cells + 20 nM CPT, ATP luminescence, 48 h | Potency, µM (highest dose often 46.2 µM), for the others: top-dose activity change, negative = growth inhibition, actives largely listed as inhibitors | 420,000 compounds, 12% hits | AID 686979, 2013; further: potency means the concentration at half of the fitted maximal effect; on the % scale 0 is the no-effect control and ±100 the full control effect; nearly all actives have a fitted effect of over 55% in size
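Chicken DT40 Tdp1-/- cells complemented with human TDP1, 400 cells/well, exposed to compounds plus 20 nM camptothecin for at least 48 h at 37 C; viability read as ATP content by CellTiter-Glo luminescence.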
TDP1 cell noCPT – qHTS for Inhibitors of human tyrosyl-DNA phosphodiesterase 1 (TDP1): qHTS in cells in absence of CPT | 420,000 compounds, 15% hits | DT40 Tdp1-/- hTDP1 cells, no CPT, ATP luminescence, 48 h | Potency, µM (series often up to 46.2 µM), for the others: at the highest dose activity change, negative = growth inhibition, actives largely listed as inhibitors; further: potency means the concentration at half of the fitted maximal effect; on the % scale 0 is the no-effect control and ±100 the full control effect; nearly all actives have a fitted effect of over 55% in size
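DT40 Tdp1-/-;hTDP1 cells, no CPT (DMSO vehicle only), 400 cells/well; compounds pin-transferred; ≥48 hr, 37 °C; CellTiter-Glo 30 min RT dark, luminescence read.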
Starred values were filed as active, the others as inactive; ? = inconclusive; . = not tested or not shown; [ ] = remark or other dose. In the library only some 19% were active in any assay of this set; here they are far more common. Unless noted, the call rests on the fitted dose curve; in most records, active means well fitted curve in the direction sought with a large enough effect; inconclusive means small, poorly fitted or top-dose-only effect, or another doubt; inactive means no such curve, though single readings can be large; an effect the other way counts as inactive or inconclusive.

SMILES	IL-1B inflam inh	TGFb inhibitor	TDP1 inh	HepG2 viability	TDP1 cell CPT	TDP1 cell noCPT
CN(C(=O)c1cccc(NC(=O)Cc2ccc([N+](=O)[O-])cc2)c1)C1CCCC1	-23.7	?	5.4%	-14.7%	23.1µM*	25.9µM*
O=C(c1ccc2nc(Cc3cccc(Cl)c3)oc2c1)N1CCC[C@H]1CO	6.0	-9.1%	2.4%	-3.6%	-22.1%	-8.2%
COc1ccc(-c2ccc3c(N)c(C(=O)Nc4cccc(C)c4)sc3n2)cc1	.	-9.8%	0.3%	-16.7%	16.4µM*	?
COc1cc(C(=O)Nc2ccc3c(c2)C(=O)c2ccccc2C3=O)cc(OC)c1OC	-1.8	7.5%	1.2%	7.5%	1.6%	-13.8%
CCC(=O)N1CCc2cc(CNC(=O)c3ccccc3C)ccc21	.	5.8%	4.4%	-6.1%	?	?
COc1ccc(C(=O)NCc2nnc(SCC(=O)NO)n2Cc2ccccc2)cc1	?	?	1.2%	-14.7%	18.4µM*	?
C[C@H]1CCCCO[C@H](CN(C)C(=O)Nc2ccc(F)cc2)[C@@H](C)CN([C@@H](C)CO)C(=O)c2cc(NC(=O)Nc3ccc4c(c3)OCO4)ccc2O1	-16.9	?	.	-3.6%	20.6µM*	?
O=c1[nH][nH]c2cc([N+](=O)[O-])ccc12	-6.3	-0.2%	.	-4.5%	3.66µM*	3.66µM*
CC1(C)C[C@H](O)[C@]2(CO)CC[C@]3(C)C(=CCC4[C@@]5(C)CC[C@H](O)C(C)(C)C5CC[C@]43C)[C@@H]2C1 (some centres not stated)	17.5	-3.5%	.	-19.9%	?	?
Cc1cc(C)c(S(=O)(=O)Nc2ccc3oc(C)c(C(=O)OC(C)C)c3c2)cc1C	.	?	.	-57.6%	?	13µM*
Cc1ccc(Cl)cc1Nc1nn2c(=O)c3ccc(C(=O)Nc4ccc(F)cc4)cc3nc2s1	.	-16.2%	8.5%	2.1%	3.66µM*	2.31µM*
O=P(O)(O)O[C@@H]1[C@H](O)[C@H](O)[C@@H](OP(=O)(O)O)[C@H](OP(=O)(O)O)[C@H]1O	.	.	4.1%	.	.	.
COc1cc(OC)c(C2C=C(c3ccc(C)cc3)Nc3c(C(=O)Nc4ccccc4)cnn32)cc1OC (configuration not stated)	.	-14.0%	9.1%	-10.4%	?	?
COc1ccc(CCC(=O)NCc2nc3cccnc3n2Cc2ccc(F)cc2)cc1	.	?	3.3%	-28.7%	?	?
O=[N+]([O-])c1ccc(Sc2cccc[n+]2[O-])c2nonc12	-98.0*	1.26µM*	8.9%	-114.8%	0.0058µM*	0.0206µM*
CC1=C(C(=O)Nc2cccnc2)C(c2ccccc2)n2nc(SCc3ccccc3F)nc2N1 (configuration not stated)	.	3.6%	-2.9%	1.8%	?	?
ClCc1nc2ccccc2c2ccccc12	-7.9	?	9.9%	-6.8%	4.11µM*	2.59µM*
O=C(Cc1ccc2ccccc2c1)NO	.	.	.	.	3.7%	-8.6%
COc1ccc(-n2cc(-c3ccc(C)cc3)[n+]3c2SCC3)cc1	-94.3*	-17.7%	5.3%	-29.8%	1.46µM*	1.3µM*
CCOC(=O)c1c(-c2ccccc2)oc2ccc(NS(=O)(=O)c3ccc(OC)cc3)cc12	.	12.6µM*	.	-27.3%	4.61µM*	3.26µM*
c1cncc(CNc2ncncc2-c2ccoc2)c1	.	.	.	.	?	-23.1%
COc1ccc(C(=O)c2c(C(F)(F)F)oc3c2C(=O)c2ccccc2C3=O)cc1OC	?	3.98µM*	5.1%	3.55µM*	2.31µM*	5.8µM*
CCn1c(-c2ccccc2F)nc2cc(NC(C)=O)cc(C(=O)N3CCC[C@H]3C(=O)OC)c21	.	.	.	.	2.4%	-2.8%
CC(=O)c1cccc(NS(=O)(=O)c2cc3c(cc2C)n(C)c(=O)c(=O)n3C)c1	.	7.2%	8.7%	4.4%	12.9%	-24.1%
Cc1ccc(OC(C)C(=O)N(C)c2ccccc2)c([N+](=O)[O-])n1 (configuration not stated)	42.1	1.9%	-0.2%	-13.9%	15.2%	11.3%
SMILES	IL-1B inflam inh	TGFb inhibitor	TDP1 inh	HepG2 viability	TDP1 cell CPT	TDP1 cell noCPT
COc1ccc(Cl)cc1NC(=O)c1ccc2c(c1)CCN2S(C)(=O)=O	.	0.5%	4.7%	-26.7%	?	?
Cc1c2cnn(CC(=O)N3CCCCC3)c(=O)c2c(C)n1Cc1ccc(Cl)cc1	.	?	-5.1%	-13.7%	23.1µM*	23.1µM*
O=C(COc1ccc2ccccc2c1)NC1CC(=O)N(c2ccccc2)C1 (configuration not stated)	.	-29.6%	-2.6%	-12.9%	-19.9%	-23.1%
Cc1cccc(NC(=O)COc2ccc3oc4c(c3c2)CCCC4)c1	.	-13.5%	.	-27.0%	16.4µM*	18.4µM*
COC(=O)CCC(=O)Nc1cc(OC)c(OC)cc1Cc1nccc2cc(OC)c(OC)cc12	-9.3	47.6%	.	9.1%	7.2%	4.3%
Cc1cc(C)cc(NC(=O)CSCc2cc(=O)c3ccc(C)c(C)c3[nH]2)c1	.	-5.1%	0.0%	1.2%	3.4%	-22.4%
